Experimental data reported in PubChem BioAssay (NCATS).
Where “and” joins values, the source holds several entries; their conditions need not be identical. Equal values may be shown once. Results filed as inconclusive are left out. Calls of active or inactive are those of the source. Unless noted, calls follow the shape of the dose curve; as a rule, active = well fitted curve in the direction sought with a large enough effect; inconclusive = small, poorly fitted or top-dose-only effect, or another doubt; inactive = no such curve, though single readings can be large; an effect the other way counts as inactive or inconclusive.

Tests used:
[1] = qHTS assay for small molecule agonists of retinoid X receptor alpha signaling (AID 588544); details: HEK293T RXRa-UAS-bla, beta-lactamase reporter, 18 h; 530 nm emission
[2] = target: Thyroid hormone receptor beta (Homo sapiens) (UniProt P10828); assay: qHTS assay for small molecule agonists of thyroid hormone receptor beta signaling (AID 588545; calls by dose curve;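 also: 0% = DMSO only and 100% = 10 nM T3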)
How it was run: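 Compounds were tested as agonists in TR-UAS-bla-GripTite HEK 293 cells. After 18 hrs at 37 C, CCF4 substrate was added and fluorescence read after 2 hrs at room temperature.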

[3] = qHTS assay for small molecule antagonists of retinoid X receptor alpha signaling (AID 588546; active = well fitted inhibition curve with a large enough effect in the signal ratio, with a control signal flat, not every such curve was filed as active; the % refers to the signal ratio;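 also: cells stimulated with 9-cis-retinoic acid as agonist; % is scaled to controls: 0 for no effect and ±100 for the full control effect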); details: HEK293T RXRa-UAS-bla, beta-lactamase ratio, antagonist mode; measured here: W530 green channel, cytotoxicity proxy
How it was run: (§1)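 Beta-lactamase reporter inhibition, read as CCF4 fluorescence ratio (ex 405, em 460/530 nm) after 2 h at RT. HEK293T UAS-bla cells, 2500/well, were stimulated with 9-cis-RA at 500 or 100 nM final alongside test compound for 18 h at 37 C.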

[4] = target: Retinoic acid receptor RXR-alpha (Homo sapiens) (UniProt P19793); assay: as above; details: HEK293T RXRa-UAS-bla, beta-lactamase ratio, antagonist mode
How it was run: as §1

[5] = target: Thyroid hormone receptor beta (Homo sapiens) (UniProt P10828); assay: qHTS assay for small molecule antagonists of thyroid hormone receptor beta signaling (AID 588547; active = well fitted inhibition curve with a large enough effect in the signal ratio, with a control signal flat, not every such curve was filed as active; the % refers to the signal ratio;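 also: cells stimulated with 0.4 nM T3 agonist during compound exposure; series mostly up to about 77 µM; % is scaled to controls: 0 for no effect and ±100 for the full control effect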); details: TR-UAS-bla HEK293, beta-lactamase ratio, antagonist mode, 18 h
How it was run: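 TR-UAS-bla GripTite HEK293 cells in 2% charcoal/dextran FBS medium; compounds 0.59 nM to 92 uM with T3 at 0.4nM final, 18 h at 37 C. Beta-lactamase read by CCF4 fluorescence (460/530 nm); Hill fits gave IC50 and efficacy.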

[6] = target: Voltage-gated inwardly rectifying potassium channel KCNH2 (Homo sapiens) (UniProt Q12809); assay: qHTS Assay for Small Molecule Inhibitors of the Human hERG Channel Activity (AID 588834);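 also: top concentration of the series differs between compounds; % is scaled to controls: 0 for no effect and ±100 for the full control effect; lower thallium flux fluorescence means stronger hERG block; nearly all actives have a fitted effect of over 50% in size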
How it was run: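 Measured: FluxOR fluorescence after thallium stimulation in U2OS cells transduced with hERG by baculovirus. Compounds pre-incubated around 10 min; medium Opti-MEM with 2% FCS. AC50 from Hill equation.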

[7] = qHTS assay for small molecule agonists of the antioxidant response element (ARE) signaling pathway (AID 651741; active = well fitted activation curve with a large enough effect in the signal ratio; the % refers to the signal ratio; also: % of control where 0% means no effect)
How it was run: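 HepG2 ARE-bla cells plated at 2,000 cells/well and incubated 5 h at 37 C/5% CO2 received 23 nL compound in DMSO. After 16 h at 37 C, LiveBLAzer B/G FRET substrate was applied for 2 h at room temperature and fluorescence read.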

[8] = qHTS assay for small molecule activators of the p53 signaling pathway (AID 651743; active = well fitted activation curve with a large enough effect in the signal ratio, not every such curve was filed as active; the % refers to the signal ratio; also: series mostly up to about 92 µM; % of control where 0% means no effect); details: HCT-116 p53RE-bla, beta-lactamase FRET ratio, 16 h; activation: stronger effect = higher value
How it was run: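 HCT-116 p53RE-bla, 4,000 cells/well; 5 h settle; cpd/DMSO 16 h, 37 C; LiveBLAzer B/G 2 h RT; fluorescence intensity.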

[9] = qHTS assay for small molecule activators of the nuclear factor-kappa B (NF-kB) signaling pathway (AID 651749; active = well fitted activation curve with a large enough effect in the signal ratio; the % refers to the signal ratio; also: series mostly up to about 77 µM; % of control where 0% means no effect); details: NF-kB-bla ME-180 cells, beta-lactamase FRET ratio, 16 h; stronger effect = higher value
How it was run: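 Incubation lasted 16 hr at 37C in 5% CO2 after 23 nL compound addition to ME-180 NF-kB-bla cells. Activation appears as beta-lactamase-mediated FRET loss.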

[10] = qHTS assay for small molecule disruptors of the mitochondrial membrane potential - 1 hr assay (AID 651754; calls by dose curve; also: % is scaled to controls: 0 for no effect and ±100 for the full control effect; nearly all actives have a fitted effect of over 35% in size)
How it was run: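 Steps: seed HepG2 cells and let attach overnight; pin-transfer compound or vehicle; incubate 1 hr at 37C; add Mito-MPS dye for 30 min; read two-channel fluorescence for monomer and aggregate forms.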

[11] = qHTS assay for small molecule disruptors of the mitochondrial membrane potential - 5 hr assay (AID 651755; calls by dose curve; also: % is scaled to controls: 0 for no effect and ±100 for the full control effect; nearly all actives have a fitted effect of over 40% in size)
How it was run: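 HepG2 cells (2,000/well), attached overnight, exposed to compound 5 hr at 37C, then Mito-MPS dye 30 min. Fluorescence read for monomers (490/535 nm) and aggregates (540/590 nm).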

[12] = target: Tumor necrosis factor (Homo sapiens) (UniProt P01375); assay: qHTS assay to identify small molecules that stimulate Tumor Necrosis Factor-alpha (TNF-alpha) secretion (AID 651757; active = well fitted curve in the direction sought with a large enough effect in the signal ratio; the % refers to the signal ratio; also: 0% is about no effect)
How it was run: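 Secreted TNF-alpha from compound-treated THP-1 cells (17 hrs, 37 C) was quantified with a homogeneous time-resolved fluorescence antibody assay.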

[13] = qHTS assay to identify small molecules that stimulate interleukin-8 (IL-8) secretion (AID 651758; active = well fitted activation curve with a large enough effect in the signal ratio; the % refers to the signal ratio; also: 0% is about no effect)
How it was run: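 THP-1 cells (2000/well) exposed to compound 16 h at 37 C; secreted IL-8 then detected by HTRF with cryptate- and XL665-labelled anti-IL-8 antibody pair after 1-3 h at room temperature.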

[14] = qHTS assay for environmental chemicals that activate the Aryl hydrocarbon Receptor (AhR) signaling pathway (AID 651777); details: 1A2-DRE human hepatoma cells, luciferase, 24 h; activation: stronger effect = higher value; also: % of control where 0% means no effect; nearly all actives have a fitted effect of over 15% in size
How it was run: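 Measured luciferase activity, read 30 min after One-Glo addition at room temperature, from human hepatoma cells bearing a dioxin response element–CYP1A2 promoter reporter and exposed to compound for 24 hr at 37 C.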

[15] = target: Peroxisome proliferator-activated receptor alpha (Homo sapiens) (UniProt Q07869); assay: qHTS assay for small molecule agonists of the peroxisome proliferator-activated receptor alpha (PPARalpha) signaling pathway (AID 651778); details: PathHunter PPARalpha complementation, chemiluminescence, 6 h; max response: stronger effect = higher value; also: % of control where 0% means no effect
How it was run: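 Enzyme-fragment complementation assay in which ligand-bound PPARalpha translocates and forms an active enzyme that generates chemiluminescence. Cells were plated overnight, exposed to compound for 6 hr at 37 C, and then given detection reagent for 60 min at room temperature.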

[16] = qHTS assay for small molecule agonists of the antioxidant response element (ARE) signaling pathway measured by Nrf2-dependant transcriptional activity (AID 720636; active = well fitted curve in the direction sought with a large enough effect in the repeat runs; an effect the other way counts as inactive or inconclusive;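 also: HepG2 cells with an ARE-driven luciferase reporter; % of control where 0% means no effect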)
How it was run: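 In HepG2 cells engineered with an Nrf2-responsive luciferase gene, ARE induction was quantified as luminescence after 16 hr compound treatment at 37 C.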

[17] = qHTS assay for small molecule antagonists of the retinoid-related orphan receptor gamma (ROR-gamma) signaling pathway - cell viability counter screen (AID 720652; active = well fitted curve in the direction sought with a large enough effect in the repeat runs; an effect the other way counts as inactive or inconclusive;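 also: CHO reporter cells with doxycycline-induced ROR-gamma expression; series mostly up to about 92 µM; compound exposure lasted 16 hr before ATP read; % is scaled to controls: 0 for no effect and ±100 for the full control effect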)
How it was run: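 Cytotoxicity is quantified via intracellular ATP (CellTiter-Glo luminescence) in doxycycline-induced CHO ROR response element-luciferase reporter cells treated with compound for 16 hr at 37 C, 5% CO2.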

[18] = qHTS assay for small molecule agonists of the antioxidant response element (ARE) signaling pathway measured by Nrf2-dependant transcriptional activity - cell viability counter screen (AID 720653; active = well fitted curve in the direction sought with a large enough effect in the repeat runs; an effect the other way counts as inactive or inconclusive; also: % is scaled to controls: 0 for no effect and ±100 for the full control effect); details: ARE-bla HepG2 viability, CellTiter-Glo ATP luminescence, 16 h; max response: stronger effect = lower value
How it was run: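 ARE-bla HepG2 cells treated with compounds for 16 h at 37C; this counter screen measures viability as intracellular ATP by CellTiter-Glo luminescence after 30 min at room temperature.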

[19] = qHTS assay for cell viability of HEK293 cells (AID 743288); details: ATP luminescence (CellTiter-Glo), 18 h; max response: stronger effect = lower value; also: % is scaled to controls: 0 for no effect and ±100 for the full control effect; nearly all actives have a fitted effect of over 50% in size
How it was run: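 The Tox21 protocol used parental HEK293 cells treated for 18 h at 37 C with compounds delivered by pintool; ATP-coupled luminescence after 30 min at room temperature gave viability.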

[20] = qHTS assay for cell viability of the p53RE-bla HCT-116 cell line (AID 743292); also: % is scaled to controls: 0 for no effect and ±100 for the full control effect; nearly all actives have a fitted effect of over 55% in size
How it was run: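 Intracellular ATP of p53RE-bla HCT-116 cells measured by luciferase luminescence following 16 h compound incubation at 37 C; DMSO-only wells served as vehicle controls.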

[21] = target: Nuclear receptor subfamily 1 group I member 2 (Rattus norvegicus) (UniProt Q9R1A7); assay: qHTS assay for small molecule activators of the rat pregnane X receptor (rPXR) signaling pathway (AID 651751; call rule not given here; also: 0% is about no effect); details: rPXR reporter cells, luciferase (One-Glo), 24 h
[22] = qHTS assay for small molecule activators of the human pregnane X receptor (PXR) signaling pathway (AID 720659; call rule not given here; also: 0% is about no effect)

Chain of Thyroid hormone receptor beta (Homo sapiens) (P10828 whole entry, looked up): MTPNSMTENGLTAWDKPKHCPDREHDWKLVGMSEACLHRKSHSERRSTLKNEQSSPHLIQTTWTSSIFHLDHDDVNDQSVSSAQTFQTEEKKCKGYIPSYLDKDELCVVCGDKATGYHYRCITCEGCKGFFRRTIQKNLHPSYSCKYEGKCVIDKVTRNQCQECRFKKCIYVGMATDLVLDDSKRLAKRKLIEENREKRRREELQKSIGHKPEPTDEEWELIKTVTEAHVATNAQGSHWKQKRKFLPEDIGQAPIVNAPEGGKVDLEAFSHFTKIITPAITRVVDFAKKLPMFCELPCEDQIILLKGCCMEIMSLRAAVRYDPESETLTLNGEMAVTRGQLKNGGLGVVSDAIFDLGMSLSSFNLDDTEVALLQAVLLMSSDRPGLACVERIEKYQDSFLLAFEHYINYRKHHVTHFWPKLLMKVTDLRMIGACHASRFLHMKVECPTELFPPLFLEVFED
Chain of Nuclear receptor subfamily 1 group I member 2 (Rattus norvegicus) (Q9R1A7 whole entry, looked up): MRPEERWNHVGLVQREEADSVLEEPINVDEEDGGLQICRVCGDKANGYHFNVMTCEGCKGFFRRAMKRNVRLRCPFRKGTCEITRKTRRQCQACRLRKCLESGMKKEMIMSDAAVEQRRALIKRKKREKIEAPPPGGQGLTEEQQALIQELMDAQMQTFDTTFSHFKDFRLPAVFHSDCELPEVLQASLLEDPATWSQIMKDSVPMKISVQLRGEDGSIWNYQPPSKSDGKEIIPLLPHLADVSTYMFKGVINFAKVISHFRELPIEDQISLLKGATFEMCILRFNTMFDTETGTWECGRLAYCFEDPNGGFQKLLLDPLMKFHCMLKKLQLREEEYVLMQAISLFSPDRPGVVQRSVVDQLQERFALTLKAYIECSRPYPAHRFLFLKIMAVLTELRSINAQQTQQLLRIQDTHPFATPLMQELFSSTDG
Chain of Retinoic acid receptor RXR-alpha (Homo sapiens) (P19793 whole entry, looked up): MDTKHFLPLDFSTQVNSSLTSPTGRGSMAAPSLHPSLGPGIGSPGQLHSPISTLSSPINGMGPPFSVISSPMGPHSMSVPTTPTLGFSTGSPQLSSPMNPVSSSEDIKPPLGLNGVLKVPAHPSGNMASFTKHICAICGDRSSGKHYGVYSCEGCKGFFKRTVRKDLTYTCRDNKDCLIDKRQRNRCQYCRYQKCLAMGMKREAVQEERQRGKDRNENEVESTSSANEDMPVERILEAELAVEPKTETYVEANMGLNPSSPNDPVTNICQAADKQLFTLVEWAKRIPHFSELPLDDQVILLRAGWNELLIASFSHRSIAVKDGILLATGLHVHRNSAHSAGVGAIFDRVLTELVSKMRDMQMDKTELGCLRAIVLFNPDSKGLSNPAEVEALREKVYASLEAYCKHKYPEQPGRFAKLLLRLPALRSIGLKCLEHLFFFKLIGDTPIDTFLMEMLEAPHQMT
Chain of Peroxisome proliferator-activated receptor alpha (Homo sapiens) (Q07869 whole entry, looked up, the tested form may be a part): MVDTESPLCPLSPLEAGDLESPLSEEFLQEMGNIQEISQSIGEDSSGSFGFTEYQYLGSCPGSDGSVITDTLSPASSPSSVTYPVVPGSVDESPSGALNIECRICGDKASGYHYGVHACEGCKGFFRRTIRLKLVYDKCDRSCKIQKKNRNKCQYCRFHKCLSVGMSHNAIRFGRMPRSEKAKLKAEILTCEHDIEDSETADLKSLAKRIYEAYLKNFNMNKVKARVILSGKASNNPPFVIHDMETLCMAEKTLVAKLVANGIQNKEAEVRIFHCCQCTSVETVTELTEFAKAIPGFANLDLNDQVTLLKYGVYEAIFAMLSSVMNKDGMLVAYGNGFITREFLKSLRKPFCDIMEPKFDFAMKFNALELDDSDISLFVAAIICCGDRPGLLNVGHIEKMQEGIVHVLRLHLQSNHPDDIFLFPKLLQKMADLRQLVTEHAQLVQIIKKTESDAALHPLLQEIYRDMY
Chain of Voltage-gated inwardly rectifying potassium channel KCNH2 (Homo sapiens) (Q12809 whole entry, looked up): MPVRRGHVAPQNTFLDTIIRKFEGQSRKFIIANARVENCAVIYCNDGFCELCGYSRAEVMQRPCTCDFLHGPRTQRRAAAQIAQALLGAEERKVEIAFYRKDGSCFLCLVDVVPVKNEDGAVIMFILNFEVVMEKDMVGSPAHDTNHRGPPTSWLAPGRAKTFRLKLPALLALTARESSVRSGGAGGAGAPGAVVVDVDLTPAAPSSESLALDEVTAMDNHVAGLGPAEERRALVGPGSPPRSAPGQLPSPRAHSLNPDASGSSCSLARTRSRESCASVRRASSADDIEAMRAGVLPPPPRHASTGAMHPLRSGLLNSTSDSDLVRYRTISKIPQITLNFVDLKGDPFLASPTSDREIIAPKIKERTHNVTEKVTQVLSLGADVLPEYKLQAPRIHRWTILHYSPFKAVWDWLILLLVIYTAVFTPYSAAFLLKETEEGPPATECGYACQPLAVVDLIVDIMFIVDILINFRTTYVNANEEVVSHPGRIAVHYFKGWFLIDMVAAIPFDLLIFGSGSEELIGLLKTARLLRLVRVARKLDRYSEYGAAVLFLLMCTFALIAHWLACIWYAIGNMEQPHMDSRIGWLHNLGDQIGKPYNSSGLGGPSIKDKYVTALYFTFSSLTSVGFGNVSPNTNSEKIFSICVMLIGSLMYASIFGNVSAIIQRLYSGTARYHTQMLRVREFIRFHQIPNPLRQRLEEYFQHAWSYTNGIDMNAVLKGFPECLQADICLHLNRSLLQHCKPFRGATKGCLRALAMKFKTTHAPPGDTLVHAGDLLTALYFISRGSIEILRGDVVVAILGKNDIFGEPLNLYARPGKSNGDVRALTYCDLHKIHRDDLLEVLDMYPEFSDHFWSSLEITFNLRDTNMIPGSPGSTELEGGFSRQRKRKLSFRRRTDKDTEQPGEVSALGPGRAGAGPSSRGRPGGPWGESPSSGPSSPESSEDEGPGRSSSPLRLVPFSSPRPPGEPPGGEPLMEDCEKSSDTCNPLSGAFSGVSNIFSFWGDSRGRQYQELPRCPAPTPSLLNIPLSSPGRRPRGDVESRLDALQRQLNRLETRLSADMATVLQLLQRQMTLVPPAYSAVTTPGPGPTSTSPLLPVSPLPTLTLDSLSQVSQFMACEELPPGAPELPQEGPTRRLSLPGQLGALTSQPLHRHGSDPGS
Chain of Tumor necrosis factor (Homo sapiens) (P01375 whole entry, looked up): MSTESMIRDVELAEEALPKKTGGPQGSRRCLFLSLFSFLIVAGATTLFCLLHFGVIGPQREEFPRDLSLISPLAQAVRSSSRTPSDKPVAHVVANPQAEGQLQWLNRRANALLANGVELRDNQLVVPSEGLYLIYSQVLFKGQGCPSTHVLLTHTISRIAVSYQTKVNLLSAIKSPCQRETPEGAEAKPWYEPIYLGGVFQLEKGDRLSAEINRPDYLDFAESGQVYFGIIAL

CC(CCC(=O)O)(c1ccc(O)cc1)c1ccc(O)cc1
0.685% and -9.17%: max response [3]
inactive: Potency [2] | max response [4] 11.2% and 0.834% | activity change % (negative = inhibition) [5] -0.624% | Potency [6] | Potency [7] | activation [8] -5.03% and -5.24% | activation [9] 0.0681% and 0.181% | Potency [10] | Potency [11] | Potency [12] | Potency [13] | activation [14] 2.27% and -1.21% | max response [15] -9.77% and -1.13% | Potency [16] | Potency [17] | max response [18] -5.33% and -3.83% | max response [19] -3.82% and -8.09% | Potency [20] | max response [21] -1.81% and -3.54% | outcome [22]
-8.9% and -10.2%: max response [1]
